# According to PubChem BioAssay (NCATS):
# Records with an inconclusive call do not appear. Where a call stands in place of a potency, no number is given. The source made the active and inactive calls. Unless noted, the call rests on the fitted dose curve; in most records, active means well fitted curve in the direction sought with a large enough effect; inconclusive means small, poorly fitted or top-dose-only effect, or another doubt; inactive means no such curve, though single readings can be large; an effect the other way counts as inactive or inconclusive.
# How the values were obtained:
# [1] = qHTS for differential inhibitors of proliferation of Plasmodium falciparum line D10 (AID 1877);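 further: parasites grown with compound for 72 h before DNA staining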; further: potency means the concentration at half of the fitted maximal effect
# [2] = qHTS for differential inhibitors of proliferation of Plasmodium falciparum line Dd2 (AID 1882); conditions: Potency: Plasmodium falciparum Dd2 proliferation inhibition; further: nearly all actives have a fitted effect of over 65% in size; further: potency means the concentration at half of the fitted maximal effect
# Method in brief: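 Dd2-infected erythrocytes (0.3% parasitemia, 2.5% hematocrit final) incubated with compound 72 h at 37 C, 5% CO2; lysed with saponin/Triton buffer containing SYBR Green I, incubated overnight in the dark, then read by fluorescence (485/535 nm). Normalized to 0.29 uM artemisinin and DMSO.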
# [3] = qHTS for differential inhibitors of proliferation of Plasmodium falciparum line W2 (AID 1883); conditions: Potency: Plasmodium falciparum W2 proliferation inhibition;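 further: parasites grown with compound for 72 h before lysis and staining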; further: potency means the concentration at half of the fitted maximal effect
# [4] = qHTS for differential inhibitors of proliferation of Plasmodium falciparum line HB3 (AID 1886); conditions: Potency: Plasmodium falciparum HB3 proliferation inhibition;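 further: parasites grown with compound for 72 h before SYBR Green readout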; further: potency means the concentration at half of the fitted maximal effect
# [5] = target: Ferritin light chain (Equus caballus) (UniProt P02791); experiment: qHTS Validation Assay for Identification of Novel General Anesthetics (AID 2323); further: series mostly up to about 77 µM
# Chain of Ferritin light chain (Equus caballus) (P02791 2-175 limits assumed): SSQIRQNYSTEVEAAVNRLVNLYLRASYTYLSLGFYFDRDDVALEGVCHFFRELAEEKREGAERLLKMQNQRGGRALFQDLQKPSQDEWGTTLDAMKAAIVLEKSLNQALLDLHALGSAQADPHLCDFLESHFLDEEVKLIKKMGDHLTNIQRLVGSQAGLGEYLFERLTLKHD
# Method in brief: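 Normalized fluorescence response, scaled between free 1-AMA and 1-AMA/apoferritin complex, fitted to a four-parameter Hill equation for concentration-effect values. Binding mix: 10 uM horse-spleen apoferritin, 50% saturated 1-AMA in PBS; read 380/535 nm after 10 min.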
# [6] = target: ATP-dependent DNA helicase Q1 (Homo sapiens) (UniProt P46063); experiment: qHTS Validation Assay for Inhibitors of RecQ-Like Dna Helicase 1 (RECQ1) (AID 2353); further: potency means the concentration at half of the fitted maximal effect
# Chain of ATP-dependent DNA helicase Q1 (Homo sapiens) (P46063 whole entry, looked up): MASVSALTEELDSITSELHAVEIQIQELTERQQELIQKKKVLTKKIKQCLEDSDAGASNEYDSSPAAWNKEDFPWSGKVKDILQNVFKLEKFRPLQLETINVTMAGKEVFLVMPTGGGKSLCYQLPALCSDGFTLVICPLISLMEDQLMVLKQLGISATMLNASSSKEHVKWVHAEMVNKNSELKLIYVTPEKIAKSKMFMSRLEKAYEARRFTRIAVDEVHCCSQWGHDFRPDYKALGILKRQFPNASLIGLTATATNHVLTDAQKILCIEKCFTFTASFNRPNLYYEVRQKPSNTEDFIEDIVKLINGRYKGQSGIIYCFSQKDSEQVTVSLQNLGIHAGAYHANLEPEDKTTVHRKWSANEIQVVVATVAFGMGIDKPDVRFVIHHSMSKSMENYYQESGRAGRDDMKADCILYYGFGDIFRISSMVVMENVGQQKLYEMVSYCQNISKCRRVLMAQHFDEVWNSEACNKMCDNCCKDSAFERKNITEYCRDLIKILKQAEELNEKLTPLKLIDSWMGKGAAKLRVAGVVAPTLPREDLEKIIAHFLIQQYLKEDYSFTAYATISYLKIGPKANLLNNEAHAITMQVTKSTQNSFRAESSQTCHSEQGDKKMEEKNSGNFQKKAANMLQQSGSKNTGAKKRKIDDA
# Method in brief: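 50 nM RECQ1T1 preincubated 15 min with compound in Tris pH 8.0 buffer with MgCl2, DTT, Tween-20 and 2.5 ug/ml poly(dI-dC); started with 200 nM TAMRA/BHQ-2 forked duplex and 2 mM ATP. Unwinding read as fluorescence (525/598 nm), two reads 2 h apart.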
# [7] = Cytometric Cell-Based qHTS for Inhibitors of the mTORC1 Signaling Pathway in MEF (Tsc2-/-, p53-/-) Cells (AID 2660); further: potency means the concentration at half of the fitted maximal effect
# Method in brief: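 Tsc2-/-, p53-/- MEFs (empty vector) exposed to compound 24 h at 37 C, fixed, stained with Alexa-488 anti-phospho-rpS6 Ser235/236 and propidium iodide. Acumen laser scanning; phospho-S6/PI ratio thresholded against 7.5 nM rapamycin, reported as % positive cells.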
# [8] = High Content Imaging Cell-Based qHTS for Inhibitors of the mTORC1 Signaling Pathway in MEF (Tsc2-/-, p53-/-) Cells (AID 2666);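 further: percent of cells scored positive for phospho-rpS6 Ser235/236 immunostaining by imaging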; further: potency means the concentration at half of the fitted maximal effect
# Method in brief: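 Phospho-rpS6 (Ser235/236) immunofluorescence, normalized and scored as % positive cells using rapamycin and DMSO controls, was read in empty-vector Tsc2-/-, p53-/- MEFs after 24 h compound exposure at 37 C; propidium iodide counted cells.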
# [9] = High Content Imaging Cell-Based qHTS for Inhibitors of the mTORC1 Signaling Pathway in MEF Cells (AID 2667); further: potency means the concentration at half of the fitted maximal effect
# Method in brief: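 WT MEFs (Tsc2-/-, p53-/- re-expressing Tsc2), in DMEM + 10% FBS, were treated with compound for 24 h at 37 C. Cells were then fixed and stained for phospho-rpS6 Ser235/236 with propidium iodide as cell count. Values are % positive cells, with thresholds set against rapamycin-treated cells.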
# [10] = Cytometry Cell-Based qHTS for Inhibitors of the mTORC1 Signaling Pathway in MEF cells (AID 2668); further: potency means the concentration at half of the fitted maximal effect
# Method in brief: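 In MEFs grown in DMEM + 10% FBS, a 24 hrs compound exposure preceded imaging of phospho-rpS6 Ser235/236 by laser-scanning cytometry.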
# [11] = Validation screen for small molecules that induce DNA re-replication in MCF 10A normal breast cells (AID 463097); further: nearly all actives have a fitted effect of over 60% in size
# Method in brief: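 Following 48 hr compound incubation (37 C, 5% CO2), MCF 10A cells receive Hoechst for 40 min at 37 C. Nuclei are then scanned (excitation 405 nm, emission 500-530 nm) for total fluorescence intensity.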
# [12] = target: Ubiquitin carboxyl-terminal hydrolase 2 (Homo sapiens) (UniProt O75604); experiment: qHTS Validation Assay for Inhibitors of Ubiquitin-specific Protease USP2a Using CHOP2 as the Reporter (AID 463106)
# Chain of Ubiquitin carboxyl-terminal hydrolase 2 (Homo sapiens) (O75604 whole entry, looked up): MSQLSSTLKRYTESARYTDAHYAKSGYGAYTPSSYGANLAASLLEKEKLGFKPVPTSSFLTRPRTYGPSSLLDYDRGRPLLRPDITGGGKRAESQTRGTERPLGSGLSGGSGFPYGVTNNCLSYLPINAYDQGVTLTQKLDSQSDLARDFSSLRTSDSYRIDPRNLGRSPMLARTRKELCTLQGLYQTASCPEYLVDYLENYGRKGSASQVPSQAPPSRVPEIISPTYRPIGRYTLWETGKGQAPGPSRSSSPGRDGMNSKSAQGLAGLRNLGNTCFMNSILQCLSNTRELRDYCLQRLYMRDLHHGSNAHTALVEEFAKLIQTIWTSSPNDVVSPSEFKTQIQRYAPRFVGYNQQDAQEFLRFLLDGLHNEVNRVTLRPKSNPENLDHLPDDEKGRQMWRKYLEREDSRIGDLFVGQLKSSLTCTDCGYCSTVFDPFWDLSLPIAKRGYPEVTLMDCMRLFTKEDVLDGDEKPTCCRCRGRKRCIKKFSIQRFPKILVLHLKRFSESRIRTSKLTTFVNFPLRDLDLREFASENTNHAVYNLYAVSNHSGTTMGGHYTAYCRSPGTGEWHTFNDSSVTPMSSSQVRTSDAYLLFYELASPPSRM
# Method in brief: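 USP2 core (10 nM final) was preincubated with compound 30 min at RT in pH 8.0 Tris/CaCl2/beta-ME/CHAPS buffer. Ub-CHOP2 and reporter substrate (25 nM final each) were then added, with fluorescence (Ex 485/Em 531) read after 60 min. Data were normalized to NEM full inhibition and fitted to concentration-response curves.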
# [13] = target: DNA polymerase III PolC-type (Bacillus subtilis (strain 168)) (UniProt P13267); experiment: qHTS Validation Assay for the Inhibitors of DNA Replication in Gram-Positive Bacteria (AID 485295);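 further: reconstituted holoenzyme with PolC plus beta clamp SSB and primase; PicoGreen fluorescence of double-stranded DNA made on primed circular M13 template; series mostly up to about 57 µM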
# Chain of DNA polymerase III PolC-type (Bacillus subtilis (strain 168)) (P13267 whole entry, looked up): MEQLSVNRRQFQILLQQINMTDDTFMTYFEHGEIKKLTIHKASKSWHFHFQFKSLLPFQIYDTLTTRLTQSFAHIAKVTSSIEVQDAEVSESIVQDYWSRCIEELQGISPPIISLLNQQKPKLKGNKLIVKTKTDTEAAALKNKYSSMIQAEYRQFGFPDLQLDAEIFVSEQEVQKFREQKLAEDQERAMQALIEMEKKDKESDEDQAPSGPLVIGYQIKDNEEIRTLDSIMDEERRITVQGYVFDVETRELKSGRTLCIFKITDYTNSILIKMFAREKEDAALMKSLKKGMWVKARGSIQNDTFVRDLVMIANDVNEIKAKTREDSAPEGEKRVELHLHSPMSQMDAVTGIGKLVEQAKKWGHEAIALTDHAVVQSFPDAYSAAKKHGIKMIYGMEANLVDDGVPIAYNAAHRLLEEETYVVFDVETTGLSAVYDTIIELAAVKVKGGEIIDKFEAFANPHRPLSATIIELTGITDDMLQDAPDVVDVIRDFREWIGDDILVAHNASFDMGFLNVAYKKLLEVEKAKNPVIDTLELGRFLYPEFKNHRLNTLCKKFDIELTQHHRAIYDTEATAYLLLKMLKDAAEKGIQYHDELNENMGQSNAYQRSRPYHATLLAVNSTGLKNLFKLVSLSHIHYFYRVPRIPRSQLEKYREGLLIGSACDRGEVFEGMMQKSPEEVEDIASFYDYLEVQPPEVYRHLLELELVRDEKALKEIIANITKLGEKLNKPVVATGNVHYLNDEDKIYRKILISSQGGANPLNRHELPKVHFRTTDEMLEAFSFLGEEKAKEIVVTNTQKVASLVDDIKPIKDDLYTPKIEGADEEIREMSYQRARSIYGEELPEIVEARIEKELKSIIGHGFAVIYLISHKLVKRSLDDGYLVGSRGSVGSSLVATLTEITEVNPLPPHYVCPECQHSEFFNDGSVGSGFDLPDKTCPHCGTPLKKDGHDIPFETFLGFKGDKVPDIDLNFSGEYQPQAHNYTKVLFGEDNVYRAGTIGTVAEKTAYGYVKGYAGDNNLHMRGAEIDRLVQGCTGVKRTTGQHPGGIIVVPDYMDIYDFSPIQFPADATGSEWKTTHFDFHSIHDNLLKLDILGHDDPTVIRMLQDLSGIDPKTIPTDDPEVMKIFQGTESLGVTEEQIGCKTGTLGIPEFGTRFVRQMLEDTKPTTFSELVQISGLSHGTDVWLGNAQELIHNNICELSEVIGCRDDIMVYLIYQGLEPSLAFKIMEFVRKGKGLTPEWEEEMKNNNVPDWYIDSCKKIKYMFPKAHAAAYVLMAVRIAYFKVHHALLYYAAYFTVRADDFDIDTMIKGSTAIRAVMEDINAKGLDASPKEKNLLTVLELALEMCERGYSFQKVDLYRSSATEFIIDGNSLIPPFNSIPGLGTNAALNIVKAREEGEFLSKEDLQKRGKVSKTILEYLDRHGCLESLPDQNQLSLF
# Method in brief: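 Inhibition of DNA synthesis by the reconstituted PolC holoenzyme, monitored through PicoGreen staining of dsDNA formed from ssM13Gori, dNTPs and NTPs, with compound preincubation and room-temperature reaction.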
# [14] = target: Tumor susceptibility gene 101 protein (Homo sapiens) (UniProt Q99816); experiment: qHTS Validation Assay for Iinhibitors of HIV-1 Budding by Blocking the Interaction of PTAP/TSG101 (AID 485342; calls by dose curve)
# Chain of Tumor susceptibility gene 101 protein (Homo sapiens) (Q99816 whole entry, looked up, the tested form may be a part): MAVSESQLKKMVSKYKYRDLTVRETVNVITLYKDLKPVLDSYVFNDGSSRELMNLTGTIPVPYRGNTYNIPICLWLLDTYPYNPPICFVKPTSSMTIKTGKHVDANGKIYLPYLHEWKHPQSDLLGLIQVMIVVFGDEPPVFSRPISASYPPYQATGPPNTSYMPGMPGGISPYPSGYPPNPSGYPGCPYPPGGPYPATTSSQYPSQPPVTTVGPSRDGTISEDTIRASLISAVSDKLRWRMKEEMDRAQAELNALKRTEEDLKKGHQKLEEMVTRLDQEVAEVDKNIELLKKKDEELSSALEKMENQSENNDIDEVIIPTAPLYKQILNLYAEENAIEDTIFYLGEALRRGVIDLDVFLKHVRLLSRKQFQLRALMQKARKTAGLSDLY
# Method in brief: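 Compound wells held the Tsg101 binding domain (10 uM) and a FITC-conjugated PTAP peptide (50 nM) in buffer at pH 7.5 containing 0.15 M NaCl and 0.01% Tween 20; polarization was recorded after 20 min, r.t.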
# [15] = target: Beta-2 adrenergic receptor (Homo sapiens) (UniProt P07550); experiment: qHTS validation assay of beta-arrestin-biased ligands of beta2-adrenergic receptor (AID 485366)
# Chain of Beta-2 adrenergic receptor (Homo sapiens) (P07550 whole entry, looked up): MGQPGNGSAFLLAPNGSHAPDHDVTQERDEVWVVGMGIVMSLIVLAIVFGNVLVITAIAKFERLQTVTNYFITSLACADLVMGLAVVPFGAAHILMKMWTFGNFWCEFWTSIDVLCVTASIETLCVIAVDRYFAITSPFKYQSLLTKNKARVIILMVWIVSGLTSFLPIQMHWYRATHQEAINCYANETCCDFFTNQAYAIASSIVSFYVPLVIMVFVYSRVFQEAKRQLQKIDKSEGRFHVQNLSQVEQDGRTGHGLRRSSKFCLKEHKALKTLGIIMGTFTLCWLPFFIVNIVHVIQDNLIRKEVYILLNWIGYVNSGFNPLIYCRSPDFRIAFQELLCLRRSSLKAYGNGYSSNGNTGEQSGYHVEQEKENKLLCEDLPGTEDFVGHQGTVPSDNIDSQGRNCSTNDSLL
# Method in brief: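 Tango cells expressing recombinant beta2-AR and beta-arrestin with tTA-driven luciferase, in DMEM with 1% FBS. Compounds were titrated up to 46 microM for 18 hr at 37 degrees C. Luminescence was read 15 min after substrate; curves were fitted and class-assigned.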
# [16] = target: ATP-dependent 6-phosphofructokinase (Trypanosoma brucei brucei) (UniProt O15648); experiment: qHTS Validation Assay to Find Inhibitors of T. brucei phosphofructokinase (AID 485368); further: potency means the concentration at half of the fitted maximal effect
# Chain of ATP-dependent 6-phosphofructokinase (Trypanosoma brucei brucei) (O15648 whole entry, looked up): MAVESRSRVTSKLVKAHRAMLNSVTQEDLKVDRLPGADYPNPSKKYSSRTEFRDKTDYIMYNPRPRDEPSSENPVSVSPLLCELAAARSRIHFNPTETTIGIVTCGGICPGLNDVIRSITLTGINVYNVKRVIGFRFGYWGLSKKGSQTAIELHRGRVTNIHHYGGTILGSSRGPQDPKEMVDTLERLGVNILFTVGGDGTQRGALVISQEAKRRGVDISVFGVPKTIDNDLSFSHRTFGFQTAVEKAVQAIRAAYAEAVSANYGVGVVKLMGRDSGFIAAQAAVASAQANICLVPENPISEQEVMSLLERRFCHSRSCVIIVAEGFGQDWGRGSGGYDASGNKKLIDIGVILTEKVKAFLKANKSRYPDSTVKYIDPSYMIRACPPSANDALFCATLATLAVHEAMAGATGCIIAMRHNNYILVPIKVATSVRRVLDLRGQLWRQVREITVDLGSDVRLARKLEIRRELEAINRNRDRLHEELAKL
# Method in brief: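 Activity was read as ADP production by luminescence (ADP-Glo) after 45 min at room temperature. The enzyme was 1.25nM PFK in 0.1M TEA pH 8.0 with 0.5 mM F6P, 0.1mM ATP and 5 mM MgCl2. Compounds were titrated up to 57 uM and % activity normalized to no-enzyme and full-enzyme controls.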
# [17] = Quantitative high throughput screen for delayed death inhibitors of the malarial parasite plastid, 96 hour incubation (AID 488745); further: nearly all actives have a fitted effect of over 70% in size; further: potency means the concentration at half of the fitted maximal effect
# Method in brief: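 Infected erythrocytes were added to compound in Albumax-supplemented RPMI 1640 at 0.1% parasitemia and 2% hematocrit (final), incubated 96 h at 37 C under 5% CO2, then luciferase reagent was added and luminescence measured.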
# [18] = target: RecQ-like DNA helicase BLM (Homo sapiens) (UniProt P54132); experiment: qHTS Validation Assay for Inhibitors of Bloom's syndrome helicase (BLM) (AID 2364)
# Method in brief: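 50 nM BLM preincubated 15 min at room temperature with compound in pH 8.0 Tris buffer containing 2.5 ug/ml poly(dI-dC); started with 200 nM TAMRA/BHQ-2 forked duplex and 2 mM ATP (final). Unwinding read as TAMRA fluorescence increase, two reads 2 h apart.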
# [19] = qHTS Assay for Modulators of Human Peripheral Myelin Protein 22 (PMP22) Expression/Activity (AID 1967; active means well fitted curve in the direction sought with a large enough effect in the signal ratio; the % refers to the signal ratio)
# Method in brief: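 Engineered MSC80 cells, Pmp22-promoter green and EF-alpha red luciferase reporters; 24h compound treatment at 37 °C. Concentration-response fits on green, red and ratio signals, each overlap-corrected, with %Activity normalized to untreated wells.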
SMILES,Potency [1],Potency [2],Potency [3],Potency [4],outcome [5],Potency [6],Potency [7],Potency [8],Potency [9],Potency [10],outcome [11],outcome [12],outcome [13],outcome [14],outcome [15],Potency [16],Potency [17],outcome [18],outcome [19]
C[C@](N)(Cc1ccc(O)cc1)C(=O)O,inactive,inactive,inactive,inactive,inactive,inactive,inactive,inactive,inactive,inactive,inactive,inactive,inactive,inactive,inactive,inactive,–,–,–
NC1CCN(c2cccc(Cl)n2)CC1,inactive,–,5.62 µM (active),inactive,inactive,inactive,inactive,inactive,inactive,inactive,inactive,inactive,inactive,inactive,inactive,inactive,inactive,–,–
CSc1ccc2c(c1)N(CCC1CCCCN1C)c1ccccc1S2 (stereo unspecified),12.6 µM (active),12.6 µM (active),5.01 µM (active),8.91 µM (active),inactive,inactive,–,–,inactive,–,–,inactive,inactive,inactive,inactive,–,–,inactive,–
C#CCN(C)Cc1ccccc1,inactive,inactive,–,inactive,inactive,inactive,inactive,inactive,inactive,inactive,inactive,inactive,inactive,inactive,inactive,–,inactive,–,–
NC(=O)c1ncn([C@@H]2O[C@H](CO)[C@@H](O)[C@H]2O)n1,inactive,inactive,–,inactive,inactive,inactive,inactive,inactive,inactive,inactive,inactive,inactive,inactive,inactive,inactive,inactive,–,inactive,–
C[C@H]1O[C@@H](n2cc(F)c(=O)[nH]c2=O)[C@H](O)[C@@H]1O,inactive,inactive,inactive,inactive,inactive,inactive,–,–,–,–,inactive,–,–,–,–,–,inactive,inactive,–
CC1=C(CC(=O)O)c2cc(F)ccc2/C1=C\c1ccc(S(C)=O)cc1 (stereo unspecified),inactive,inactive,–,inactive,–,inactive,inactive,inactive,inactive,inactive,inactive,inactive,inactive,inactive,inactive,–,inactive,–,–
CCN(CC)CCCC(C)Nc1c2ccc(Cl)cc2nc2ccc(OC)cc12 (stereo unspecified),0.0891 µM (active),0.126 µM (active),0.0891 µM (active),0.0891 µM (active),–,–,16.5 µM (active),18.5 µM (active),14.7 µM (active),–,–,–,inactive,inactive,inactive,inactive,0.0117 µM (active),inactive,–
CC(CN(C)C)CN1c2ccccc2CCc2ccccc21 (stereo unspecified),11.2 µM (active),–,6.31 µM (active),11.2 µM (active),inactive,inactive,inactive,inactive,inactive,inactive,inactive,inactive,inactive,inactive,inactive,inactive,–,inactive,–
CCN(CC)CCNC(=O)c1cc(Cl)c(N)cc1OC,inactive,inactive,–,inactive,–,inactive,inactive,inactive,inactive,inactive,inactive,inactive,inactive,inactive,inactive,inactive,inactive,inactive,inactive
OCCN1CCN(CCCN2c3ccccc3Sc3ccc(Cl)cc32)CC1,8.91 µM (active),7.94 µM (active),2.51 µM (active),5.01 µM (active),inactive,inactive,–,inactive,–,7.36 µM (active),–,inactive,inactive,inactive,inactive,inactive,5.22 µM (active),inactive,–
Cc1cc(N)c2ccccc2[n+]1CCCCCCCCCC[n+]1c(C)cc(N)c2ccccc21,0.112 µM (active),2.24 µM (active),–,0.126 µM (active),inactive,inactive,inactive,inactive,–,7.36 µM (active),–,inactive,inactive,inactive,inactive,–,–,inactive,–
CC1=C(CC(=O)O)c2cc(F)ccc2/C1=C\c1ccc(S(C)(=O)=O)cc1,inactive,inactive,–,–,inactive,inactive,inactive,inactive,inactive,inactive,inactive,inactive,inactive,inactive,inactive,inactive,–,inactive,–
NC(N)=NCCC[C@H](N)C(=O)O,inactive,inactive,inactive,inactive,inactive,inactive,inactive,inactive,inactive,inactive,inactive,inactive,inactive,inactive,inactive,–,inactive,inactive,–
CN(C)CCCN1c2ccccc2Sc2ccc(Cl)cc21,12.6 µM (active),12.6 µM (active),3.55 µM (active),8.91 µM (active),inactive,inactive,inactive,inactive,–,–,–,inactive,inactive,inactive,inactive,inactive,–,inactive,–
CN(C)CC[C@@H](c1ccc(Cl)cc1)c1ccccn1,inactive,3.98 µM (active),1 µM (active),inactive,inactive,inactive,inactive,inactive,inactive,inactive,inactive,inactive,inactive,inactive,inactive,–,inactive,–,–
CCCCCCCCCCCCCCCC(=O)NCCO,inactive,inactive,3.16 µM (active),–,inactive,inactive,inactive,inactive,inactive,inactive,inactive,inactive,inactive,inactive,inactive,inactive,–,inactive,inactive
CC(C)(C(=O)O)c1ccc(C(O)CCCN2CCC(C(O)(c3ccccc3)c3ccccc3)CC2)cc1 (stereo unspecified),inactive,inactive,–,inactive,–,inactive,inactive,inactive,inactive,inactive,inactive,inactive,inactive,inactive,inactive,–,inactive,–,inactive
N=c1c[n+](N2CCOCC2)[n-]o1,inactive,inactive,–,inactive,inactive,inactive,inactive,inactive,inactive,inactive,inactive,inactive,inactive,inactive,inactive,inactive,inactive,inactive,inactive
C=Cc1c(C)c2cc3[nH]c(cc4nc(cc5nc(cc1[nH]2)C(C)=C5CCC(=O)O)C(CCC(=O)O)=C4C)c(C)c3C=C,inactive,inactive,inactive,inactive,–,11.2 µM (active),inactive,inactive,inactive,inactive,inactive,–,inactive,inactive,inactive,19 µM (active),inactive,inactive,inactive
CSc1ccc2c(c1)C(N1CCN(C)CC1)Cc1ccccc1S2 (stereo unspecified),12.6 µM (active),8.91 µM (active),4.47 µM (active),10 µM (active),–,inactive,–,–,inactive,–,–,inactive,inactive,inactive,inactive,inactive,–,inactive,–
CC(CN1c2ccccc2Sc2ccccc21)N(C)C (stereo unspecified),14.1 µM (active),5.01 µM (active),2.24 µM (active),11.2 µM (active),inactive,inactive,inactive,inactive,–,–,–,inactive,inactive,inactive,inactive,–,–,–,–
Nc1cc(=O)[nH]c(N)n1,inactive,inactive,inactive,inactive,inactive,inactive,inactive,inactive,inactive,inactive,inactive,inactive,inactive,inactive,inactive,–,inactive,–,–
